Laboratory results taken from the supplement of paper PMC8728848.
This excerpt belongs to a sample that is enriched for the strongest signals.

Assays:
Test in all cases: glycan array binding signal (z-score within array); higher = stronger binding
Settings in all cases: glycan notation: IUPAC condensed, linker removed
[1] = target: Gal(b1-4)GlcNAc(b1-3)[GlcNAc(b1-6)]Gal(b1-4)GlcNAc
How it was run: (§1)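 Glycan array data were curated from 3228 arrays in the Consortium for Functional Glycomics database and kept only where the protein sequence was available. Glycan names were converted to IUPAC-condensed notation, and columns mapping to the same glycan were averaged. The binding signal is a within-array Z-score, averaged across arrays of the same protein sequence at different concentrations or buffers and across linkers. Negative Z-scores can be read as non-binding.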

Gal6S(b1-4)Glc6S = target: Gal6S(b1-4)Glc6S
How it was run: as §1

Glc(a1-6)Glc(a1-6)Glc = target: Glc(a1-6)Glc(a1-6)Glc
How it was run: as §1

[2] = target: GlcNAc(a1-4)Gal(b1-4)GlcNAc(b1-3)Gal(b1-4)GlcNAc
How it was run: as §1

[3] = target: GlcNAc(b1-2)Man(a1-3)[GlcNAc(b1-4)][GlcNAc(b1-2)Man(a1-6)]Man(b1-4)GlcNAc(b1-4)GlcNAc
How it was run: as §1

[4] = target: GlcNAc(b1-3)Gal(b1-4)GlcNAc(b1-3)Gal(b1-4)GlcNAc(b1-2)[GlcNAc(b1-3)Gal(b1-4)GlcNAc(b1-3)Gal(b1-4)GlcNAc(b1-6)]Man(a1-6)[GlcNAc(b1-3)Gal(b1-4)GlcNAc(b1-3)Gal(b1-4)GlcNAc(b1-2)Man(a1-3)]Man(b1-4)GlcNAc(b1-4)[Fuc(a1-6)]GlcNAc
How it was run: as §1

[5] = target: GlcNAc(b1-3)Gal(b1-4)GlcNAc(b1-3)Gal(b1-4)GlcNAc(b1-3)Gal(b1-4)GlcNAc(b1-3)Gal(b1-4)GlcNAc(b1-2)Man(a1-3)[GlcNAc(b1-3)Gal(b1-4)GlcNAc(b1-3)Gal(b1-4)GlcNAc(b1-3)Gal(b1-4)GlcNAc(b1-3)Gal(b1-4)GlcNAc(b1-2)Man(a1-6)]Man(b1-4)GlcNAc(b1-4)[Fuc(a1-6)]GlcNAc
How it was run: as §1

[6] = target: GlcNAc(b1-3)Gal(b1-4)GlcNAc(b1-3)Gal(b1-4)GlcNAc(b1-3)Gal(b1-4)GlcNAc(b1-3)Gal(b1-4)GlcNAc(b1-2)[GlcNAc(b1-3)Gal(b1-4)GlcNAc(b1-3)Gal(b1-4)GlcNAc(b1-3)Gal(b1-4)GlcNAc(b1-3)Gal(b1-4)GlcNAc(b1-6)]Man(a1-6)[GlcNAc(b1-3)Gal(b1-4)GlcNAc(b1-3)Gal(b1-4)GlcNAc(b1-3)Gal(b1-4)GlcNAc(b1-3)Gal(b1-4)GlcNAc(b1-2)Man(a1-3)]Man(b1-4)GlcNAc(b1-4)[Fuc(a1-6)]GlcNAc
How it was run: as §1

Kdn(a2-3)Gal(b1-4)GlcNAc = target: Kdn(a2-3)Gal(b1-4)GlcNAc
How it was run: as §1

Neu5Ac(a2-3)Gal = target: Neu5Ac(a2-3)Gal
How it was run: as §1

[7] = target: Neu5Ac(a2-3)Gal(b1-3)GlcNAc(b1-2)Man
How it was run: as §1

[8] = target: Neu5Ac(a2-3)Gal(b1-3)[Fuc(a1-4)]GlcNAc(b1-3)Gal(b1-4)[Fuc(a1-3)]GlcNAc
How it was run: as §1

[9] = target: Neu5Ac(a2-3)Gal(b1-3)[Neu5Ac(a2-6)]GalNAc
How it was run: as §1

[10] = target: Neu5Ac(a2-3)Gal(b1-4)GlcNAc(b1-3)Gal(b1-4)GlcNAc(b1-3)Gal(b1-4)GlcNAc(b1-2)Man(a1-3)[Neu5Ac(a2-3)Gal(b1-4)GlcNAc(b1-3)Gal(b1-4)GlcNAc(b1-3)Gal(b1-4)GlcNAc(b1-2)Man(a1-6)]GalNAc
How it was run: as §1

[11] = target: Neu5Ac(a2-3)Gal(b1-4)GlcNAc(b1-3)Gal(b1-4)[Fuc(a1-3)]GlcNAc
How it was run: as §1

[12] = target: Neu5Ac(a2-3)Gal(b1-4)GlcNAc(b1-6)[Neu5Ac(a2-3)Gal(b1-3)]GalNAc
How it was run: as §1

[13] = target: Neu5Ac(a2-3)Gal(b1-4)[Fuc(a1-3)]GlcNAc(b1-3)GalNAc
How it was run: as §1

[14] = target: Neu5Ac(a2-3)Gal(b1-4)[Fuc(a1-3)]GlcNAc(b1-6)[Gal(b1-3)]GalNAc
How it was run: as §1

[15] = target: Neu5Ac(a2-3)[GalNAc(b1-4)]Gal(b1-4)Glc
How it was run: as §1

[16] = target: Neu5Ac(a2-6)Gal(b1-4)GlcNAc(b1-2)Man(a1-3)[Neu5Ac(a2-6)Gal(b1-4)GlcNAc(b1-2)Man(a1-6)]Man(b1-4)GlcNAc(b1-4)[Fuc(a1-6)]GlcNAc
How it was run: as §1

[17] = target: Neu5Ac(a2-6)Gal(b1-4)GlcNAc(b1-3)Gal(b1-4)GlcNAc(b1-3)Gal(b1-4)GlcNAc(b1-2)Man(a1-3)[Neu5Ac(a2-6)Gal(b1-4)GlcNAc(b1-3)Gal(b1-4)GlcNAc(b1-3)Gal(b1-4)GlcNAc(b1-2)Man(a1-6)]GalNAc
How it was run: as §1

[18] = target: Neu5Ac(a2-6)Gal(b1-4)GlcNAc(b1-3)Gal(b1-4)GlcNAc(b1-3)[Neu5Ac(a2-6)Gal(b1-4)GlcNAc(b1-3)Gal(b1-4)GlcNAc(b1-6)]GalNAc
How it was run: as §1

[19] = target: Neu5Ac(a2-8)Neu5Gc(a2-3)Gal(b1-4)GlcNAc
How it was run: as §1

[20] = target: Neu5Gc(a2-3)Gal(b1-4)[Fuc(a1-3)]GlcNAc
How it was run: as §1

B1: PX9961T-pdi-555-33-555 (Parabacteroides distasonis) (protein)
chain: FDEETAFQSPTLVYVNTVASLYNNMFKIMGNDRHVYDLNTFSSDEAMLPCRIGDWEDGGLWQNIFLHRWGTMNDLTKNSWDFLYEQIGKCNQSVDKLQAFAEEQPDVEYFKVYLEEVRAVRAFFYYELLDLFARVPLVTSSTTPMSEVKQSERSVVFNFVRSELEEALPYLSDNRSNQKGEYYGRITKPVAYMILAKLALNAEVYADDNWTDGNRPAGKNIKFTVDGKEMNAWEATIAYVDKLEALGYKLQGNFSENFAVANETSVENIFTVPMDPVAYPDAKDYNLVRTRHYDHATAYGQSGWNGSCATVKAMNVFKFGTADEDPRCKLTYFTGEVTGPDGKTIYTEWDGQKVPLKYEPNAPKVYMDASDGLLVKTAGARMAKYEFDQNAQDGGNLHGNDCVIFRFADALLMKAEAKIRLGQNGDDEVNQVRNRVGAKPLQNVTLDTLLDERMLELAWEGVRRQDLIRFGKFTEATVDRYVGVKHFASSLDYQEDKTGYTTVFSIYADILSLNPNLTQNPGY
[1]
  glycan array binding signal (z-score): -0.222
Gal6S(b1-4)Glc6S
  glycan array binding signal (z-score): -0.372
Glc(a1-6)Glc(a1-6)Glc
  glycan array binding signal (z-score): 0.357
[2]
  glycan array binding signal (z-score): -0.402
[3]
  glycan array binding signal (z-score): -0.416
[4]
  glycan array binding signal (z-score): -0.298
[5]
  glycan array binding signal (z-score): 0.229
[6]
  glycan array binding signal (z-score): -0.523
Kdn(a2-3)Gal(b1-4)GlcNAc
  glycan array binding signal (z-score): -0.683
Neu5Ac(a2-3)Gal
  glycan array binding signal (z-score): -0.213
[7]
  glycan array binding signal (z-score): -0.451
[8]
  glycan array binding signal (z-score): -0.031
[9]
  glycan array binding signal (z-score): -0.194
[10]
  glycan array binding signal (z-score): 1.63
[11]
  glycan array binding signal (z-score): -0.528
[12]
  glycan array binding signal (z-score): 1.08
[13]
  glycan array binding signal (z-score): 1.68
[14]
  glycan array binding signal (z-score): -0.177
[15]
  glycan array binding signal (z-score): 1.56
[16]
  glycan array binding signal (z-score): -0.612
[17]
  glycan array binding signal (z-score): 0.737
[18]
  glycan array binding signal (z-score): 1.82
[19]
  glycan array binding signal (z-score): 20.7
[20]
  glycan array binding signal (z-score): 0.358
